# In PubChem BioAssay AID2322 (Broad Institute, 2010):
# About 120 (0.44%) of roughly 27,000 compounds were called active. No stated cut-off is given here; in the data, active means inhibition above about 20%; inconclusive means no clear call, values can overlap the other calls; inactive means below that. The full list was thinned out, with actives kept by preference.
# Target: Serine/threonine-protein kinase 33 (Homo sapiens) (UniProt Q9BYT3)
# Test: STK33 kinase inhibitors, primary screen, biochemical, luminescence, ADP-Glo, MBP substrate (AID 2322)
# Details: at 12.5 µM, stronger effect = higher value
# Serine/threonine-protein kinase 33 (Homo sapiens), sequence (Q9BYT3 whole entry, looked up): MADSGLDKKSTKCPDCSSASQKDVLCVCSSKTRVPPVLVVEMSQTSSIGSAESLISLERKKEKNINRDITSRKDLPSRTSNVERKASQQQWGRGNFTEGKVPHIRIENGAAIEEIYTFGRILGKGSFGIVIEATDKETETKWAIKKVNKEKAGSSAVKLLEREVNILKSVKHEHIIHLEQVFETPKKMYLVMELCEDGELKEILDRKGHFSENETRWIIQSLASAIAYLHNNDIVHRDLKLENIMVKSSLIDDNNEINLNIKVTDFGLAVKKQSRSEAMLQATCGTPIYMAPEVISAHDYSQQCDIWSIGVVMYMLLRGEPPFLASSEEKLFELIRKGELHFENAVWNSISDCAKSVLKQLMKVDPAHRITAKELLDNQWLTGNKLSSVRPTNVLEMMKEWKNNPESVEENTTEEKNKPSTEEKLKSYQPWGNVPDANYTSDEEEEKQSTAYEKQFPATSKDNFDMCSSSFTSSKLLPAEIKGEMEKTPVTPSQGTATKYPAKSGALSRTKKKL
row,SMILES,inhibition
1,O=C(NCCCn1ccnc1)c1cc2c(s1)CCCC2,-4.73% (inactive)
2,Cc1ccc(N(C(C)C(=O)Nc2ccc(F)c(Cl)c2)S(C)(=O)=O)cc1C (stereo not drawn),-3.25% (inactive)
3,COc1ccc(Cl)cc1N(CC(=O)Nc1ccc(Br)c(Cl)c1)S(C)(=O)=O,1.17% (inactive)
4,COc1ccc(CCNC(=S)Nc2c(C)n(C)n(-c3ccccc3)c2=O)cc1OC,0.317% (inactive)
5,COc1cc(/C=C/C(=O)NCCc2ccc(O)cc2)ccc1O,-4.2% (inactive)
6,O=C(CSc1nc2ccccc2s1)c1cc2ccccc2oc1=O,-1.09% (inactive)
7,C[C@H](CO)N1C[C@H](C)[C@@H](CN(C)C(=O)C2CCCCC2)OCc2cnnn2CCCC1=O,0.882% (inactive)
8,Cc1ccc(S(=O)(=O)N(C)CC(=O)Nc2cccc(F)c2)cc1,-1.04% (inactive)
9,COC(=O)c1ccc(NC(=O)CSc2nc(-c3ccccc3)c(-c3ccccc3)[nH]2)cc1,0.633% (inactive)
10,CCOC(=O)C(C)Sc1ncnc2c1sc1nc(N3CCOCC3)c3c(c12)CC(C)(C)OC3 (stereo not drawn),-0.767% (inactive)
11,COc1cc(OC)c(NC(=O)CSc2nnc(-c3ccncc3)n2-c2ccccc2)cc1Cl,-1.55% (inactive)
12,O=C(CSc1nc2sc3c(c2c(=O)[nH]1)CCC3)Nc1ccccc1C(F)(F)F,-3.77% (inactive)
13,CC1(C)CC[C@]2(C(=O)O)CC[C@]3(C)C(=CCC4[C@@]5(C)CC[C@H](OC6O[C@H](CO)[C@@H](O)[C@H](O[C@@H]7O[C@H](CO)[C@@H](O)[C@H](O)[C@H]7O)[C@H]6O)C(C)(C)C5CC[C@]43C)[C@@H]2C1 (stereo partly drawn),-3.3% (inactive)
14,COc1ccc(NC(=O)COc2cc(C)c(Br)c(C)c2)c([N+](=O)[O-])c1,-1.64% (inactive)
15,Cc1ccc(NC(=O)CCCN2C(=O)c3ccccc3C2=O)cc1,0.883% (inactive)
16,C[C@@H]1CN([C@H](C)CO)C(=O)Cc2cc(NC(=O)CCCN(C)C)ccc2O[C@H]1CN(C)S(=O)(=O)c1cccs1,-0.927% (inactive)
17,Nc1cc(N)nc(SCC(=O)c2ccc(Br)cc2)n1,1.93% (inactive)
18,O=[N+]([O-])c1cccc(NC(=S)Nc2nn(Cc3ccc(Cl)cc3Cl)cc2Cl)c1,1% (inactive)
19,O=C(CCn1cnc2ccccc2c1=O)Nc1cccc(C(F)(F)F)c1,-2.03% (inactive)
20,CC(C)CN1C(=O)[C@@]2(Cc3ccccc31)c1ccccc1C(=O)N(C1CCCCC1)[C@H]2c1ccc(CO)cc1,-0.707% (inactive)
21,Cc1nc2ccccc2n1CC(O)COc1ccc(C2C=CCC2)cc1 (stereo not drawn),-1.35% (inactive)
22,CNC[C@H]1OCc2cnnn2CCCC(=O)N([C@H](C)CO)C[C@@H]1C,2.08% (inactive)
23,CCn1c(SCC(=O)Nc2cc(Cl)c(Cl)cc2Cl)nnc1-c1cc(Br)ccc1O,-2.32% (inactive)
24,Cc1noc(C)c1NC(=O)Nc1ccc2c(c1)C(=O)N([C@H](C)CO)C[C@H](C)[C@@H](CN(C)C(=O)Nc1ccc(C(F)(F)F)cc1)O2,3.9% (inactive)
25,CS(=O)(=O)N(CC(=O)NC1CC1)c1ccc(Cl)c(C(F)(F)F)c1,-1.46% (inactive)
26,COc1cc(/C=C2\Oc3cc(O)cc(O)c3C2=O)ccc1O,80.7% (active)
27,Cc1nnc2sc(-c3cccc(NC(=O)C(C)Oc4ccc(Cl)cc4Cl)c3)nn12 (stereo not drawn),1.75% (inactive)
28,C[C@H]1CN([C@@H](C)CO)C(=O)c2cc(NC(=O)Cc3cn(C)c4ccccc34)ccc2O[C@H]1CN(C)CC1CCCCC1,0.289% (inactive)
